Screening results as filed in PubChem.
S1P4 antagonist: blocks the human S1P4 receptor; O95977; S1P4-expressing cells, antagonist mode, reporter read-out; inhibition, % at 4.98 µM; 220,000 compounds, 0.26% hits; in the data active = inhibition above about 29%;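 also: 0% = wells stimulated with agonist and 100% = vehicle wells without agonist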
HSF1 activator: increases HSF-1 driven luciferase reporter signal | activation, % at 9 µM | NIH3T3-HGL HSF-1 luciferase reporter, MG132, 8 h; 100% = twice DMSO control signal | AID 504408 | 300,000 compounds, 1.7% hits;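 active = mean replicate activation of at least 50% with a set share of replicates each reaching 50%; inconclusive = only one of those two conditions met; inactive = mean below 50% and too few replicates reaching it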;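 also: 0% = median of the neutral control wells and 100% = twice that signal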
S1P4 ag: human S1P4 receptor agonism | O95977 | S1P4-expressing cell line, agonist reporter assay | activation, % at 4.98 µM | 220,000 compounds, 0.35% hits | AID 1509; in the data active = activation above about 11%;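 also: 0% = DMSO vehicle and 100% = reference agonist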
HSF1 inhib: HSF1 inhibition; NIH3T3-HGL HSE-luciferase, MG132-induced, luminescence 8 h; active compounds read low; activity change, negative = inhibition, % at 7.5 µM (by protocol); 300,000 compounds, 0.77% hits; AID 2098;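 active = more than half of replicate wells show activity change below -50%, luminescence cut by over half; inconclusive = some wells, but at most half, below -50%; inactive = no replicate well below -50%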;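 also: luciferase reports HSF-1 transcriptional activity via heat shock element; 0% = median of DMSO wells and -100% = zero luminescence signal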
S1P3 antag: S1P3 (human) receptor antagonism; CHO S1P3 NFAT-BLA reporter, FRET fluorescence, antagonist mode; 170,000 compounds, 0.27% hits; inhibition, % at 4.98 µM;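 active = inhibition above the plate cutoff, the mean inhibition of test wells on that plate plus 3 SD, cut at about 28% in these data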;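 also: cells challenged with S1P at its EC80 of 0.8 µM; blue over green emission ratio from cleaved BLA substrate after 4 h stimulation; 0% = S1P-stimulated wells and 100% = unstimulated DMSO-only wells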
Target sequence (Q99500 whole entry, looked up): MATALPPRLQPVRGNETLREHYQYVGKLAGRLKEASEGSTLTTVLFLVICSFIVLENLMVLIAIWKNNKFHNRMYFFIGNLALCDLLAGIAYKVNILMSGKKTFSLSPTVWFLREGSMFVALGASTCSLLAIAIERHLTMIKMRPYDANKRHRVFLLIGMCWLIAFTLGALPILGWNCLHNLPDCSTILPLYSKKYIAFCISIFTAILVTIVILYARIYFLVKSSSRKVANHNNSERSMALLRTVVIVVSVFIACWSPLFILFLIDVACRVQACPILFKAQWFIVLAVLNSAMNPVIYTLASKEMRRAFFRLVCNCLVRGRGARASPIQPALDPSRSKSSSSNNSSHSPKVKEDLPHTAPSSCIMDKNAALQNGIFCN
Hsp70 act: Hsp70 transcriptional activation, primary screen. HeLa Hsp70 promoter luciferase reporter, luminescence; scaled: vehicle 0, proteasome-inhibitor control 100%. AID 1203. activation, % at 10 µM. 200,000 compounds, 0.04% hits;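 active = activation above the mean across all tested compounds plus 3 SD, cutoff set per campaign, cut at about 5.5% in these data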;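 also: 100% = MG132 at 30 µM as the positive control and 0% = DMSO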
* hit, by the source's call; ? = inconclusive; / = not tested or not shown. Hits are enriched below; roughly 2.9% of the tested compounds scored in any of these assays.

SMILES	S1P4 antagonist	HSF1 activator	S1P4 ag	HSF1 inhib	S1P3 antag	Hsp70 act
COC(=O)c1cc(S(=O)(=O)NCCc2ccccc2)c[nH]1	/	-84	/	-81*	/	/
COc1ccccc1/C=C/C(=O)NC(=S)Nc1ccccn1	/	65*	/	51	/	/
CCOC(=O)CN(c1ccccc1C)S(=O)(=O)c1ccc(Cl)cc1	/	-5	/	-2	/	/
Brc1ccc2[nH]c3c(N4CCc5ccccc5C4)ncnc3c2c1	8	58*	-1	44	/	0
OCCC1CN(C2CCSCC2)CCN1C1CCCC1 (stereo unspecified)	2	-10	-1	0	-7	0
Cc1ccc(OCC(=O)O/N=C(\N)c2ccccn2)cc1	-6	57*	-1	28	-8	0
COc1ccc(NC(=O)N2CCN(c3ccc([N+](=O)[O-])cc3)CC2)cc1OC	-48	-5	-4	-4	-9	0
CNC(=S)N(Cc1ccc(OC)cc1)Cc1cc2ccc(C)cc2[nH]c1=O	-15	2	0	15	-19	0
CCN(CCn1cccn1)C(=O)CCc1nnc(CCCc2ccccc2)o1	-12	30	2	7	-22	0
O=C(Nc1cccnc1)C(Cc1ccccc1)n1cccc1 (stereo unspecified)	2	2	0	2	12	0
O=C1/C(=C/c2ccccc2)CCC1C1CCCC1 (stereo unspecified)	-10	30	-1	14	-8	0
O=C(N/C=N/OCc1cccc(C(F)(F)F)c1)N1OC[C@@H]2COc3ccc4ccccc4c3[C@@H]21	-4	9	1	-7	/	0
Cc1cc(NC(=O)c2ccccc2)sc1C	-11	60*	-1	31	26	0
CC1CCCC(C)N1C(=O)CSc1nnnn1-c1cccc2c1CCCC2 (stereo unspecified)	14	27	0	4	/	0
O=C(NCC1CCCO1)C(=O)N/N=C/c1ccc(OCc2ccccc2Cl)cc1 (stereo unspecified)	/	16	/	1	/	/
O=C(C1CCC(Cn2c(=S)[nH]c3ccccc3c2=O)CC1)N1CCOCC1 (stereo unspecified)	-72	33	0	8	10	0
CN=c1scc(-c2ccco2)n1/N=C/c1ccc(O)c(O)c1	15	-83	2	-83*	-1	0
COc1cc(C=O)ccc1OCc1cccc(Br)c1	-20	63*	2	24	-5	0
Cn1ncc(Br)c1C(=O)N1CCOCC1	-1	55*	1	12	-3	0
COC(=O)CC/C(O)=C1/C(=N)CC(C)(C)CC1=O	8	58*	1	23	/	0
O=C(Nc1ccccc1N1CCN(c2ccc(F)cc2)CC1)c1ccccc1	-6	26	-1	3	62*	0
CCN1C(=O)c2cccc3c(S(=O)(=O)Nc4ccccc4OC)ccc1c23	-16	59*	4	27	-22	0
CCc1cc2c(NCCC(=O)O)nc(C)nc2s1	-17	-70	1	-60*	6	1
Cc1nn(C(C)C(=O)NCCc2cccs2)c(=O)c2nn(-c3ccccc3)c(C)c12 (stereo unspecified)	/	-3	/	4	/	/
Oc1cc(-c2ccccc2)c2ccccc2c1	-4	157*	0	117	-11	0
SMILES	S1P4 antagonist	HSF1 activator	S1P4 ag	HSF1 inhib	S1P3 antag	Hsp70 act
CCOC(=O)CSc1cc(CS(C)(=O)=O)nc(-c2ccccn2)n1	10	-70	0	-61*	-12	0
O=c1oc(Nc2cccc(Cl)c2)nc2ccccc12	-4	67*	-1	25	-18	0
Fc1ccc(OCc2nc(-c3cccs3)no2)cc1	-3	65*	0	31	-5	0
COc1cccc(-c2nnc(-c3ccco3)o2)c1	-18	74*	0	43	5	0
Cc1cc(Oc2nc3ccccn3c(=O)c2/C=C(\C#N)C(=O)NC2CCS(=O)(=O)C2)ccc1Cl (stereo unspecified)	/	60*	/	42	/	/
CCCn1c(C)cc(C(=O)COc2ccc(C)nc2[N+](=O)[O-])c1C	-12	-12	-1	-17	-5	0
O=C(CSc1ncccn1)NCC1CCCO1 (stereo unspecified)	/	-3	/	-3	/	/
c1ccc(CSc2nnc3ccc(-c4ccco4)nn23)nc1	-2	-16	-1	4	-1	0
COC(=O)c1cccc(NC(=O)CC2C(=O)NCCN2C(=O)Nc2cc(C)cc(C)c2)c1 (stereo unspecified)	/	16	/	3	/	/
O=C(/C=C/c1ccccc1)NCC(=O)N/N=C/c1cccs1	/	-48	/	-41	/	/
CCOc1ccc(C2Oc3nc(SC)nnc3-c3ccccc3N2C(C)=O)cc1OC (stereo unspecified)	-16	0	1	0	55*	0
O=C(CCc1nnc(Cc2ccc(-c3ccccc3)cc2)o1)N1CCCC1	-9	70*	0	40	-26	0
NS(=O)(=O)c1ccc(NC(=O)COC(=O)C2(c3ccccc3F)CCCC2)cc1	-19	-66	1	-57*	5	0
CC(C)CC(/C(O)=C(\C#N)c1nc2ccccc2[nH]1)N1C(=O)c2ccccc2C1=O (stereo unspecified)	-7	75*	-1	34	-3	0
CC(C)OC(=O)CSc1nnc(-c2ccc(Cl)cc2Cl)o1	-3	75*	1	48	-21	0
COCCn1c(COc2ccc(C)cc2)nc2ccccc21	-5	46	2	41	12	0
CC1=NN(C(N)=S)C(=O)C1N=Nc1ccc(F)cc1 (stereo unspecified)	/	53*	/	31	/	/
O=C(C1CCCO1)N1CCN(C(=S)Nc2cc(F)cc(F)c2)CC1 (stereo unspecified)	/	-12	/	-5	/	/
C=C(C(=O)c1ccccc1)C(C(=C)C(=O)c1ccccc1)c1ccc(OC)cc1	-18	143*	-1	129	-11	/
CCc1ccc(NC(=O)CCC(=O)c2ccccc2)cc1	/	7	/	6	/	/
O=[N+]([O-])c1cccc(-c2nnc(-c3ccccc3)o2)c1	-19	-84	0	-78*	-1	0
CSC1=N/C(=C\c2ccccc2F)C(=O)S1	-3	-36	1	-22	-24	0
COc1ccc(C(CC(=O)c2ccccc2)CC(=O)c2ccccc2)cc1	13	7	0	2	17	/
COc1ccc2c(c1)CC/C2=N\OC(=O)c1ccccc1C	-10	61*	1	22	-4	0
O=C(c1cnn(-c2ccccc2)c1)c1ccc2ccccc2c1O	-16	58*	-2	36	/	0
SMILES	S1P4 antagonist	HSF1 activator	S1P4 ag	HSF1 inhib	S1P3 antag	Hsp70 act
CCN(c1ccccc1)S(=O)(=O)c1cnc[nH]1	-33	-76	1	-70*	-2	0
C=CCSc1nc2ccccc2n1C(=O)/C=C/c1cc(OC)c(OC)c(OC)c1	-7	-63	1	-64*	/	9.7*
CCCS(=O)(=O)N1CCC(C(=O)NCc2ccco2)CC1	11	2	-1	1	-6	1
O=C(NCCSCc1ccco1)Nc1ccc(Cl)cc1	-13	42	0	32	6	0
Cc1ccccc1-c1noc(-c2ccc(O)cc2)n1	2	53*	0	19	5	0
CSc1nnc(NC(=O)c2nc(S(=O)(=O)Cc3cccc(C)c3)ncc2Cl)s1	/	-63	/	?	/	/
Cc1c(S(=O)(=O)Nc2ccc3c(c2)OCCO3)cnn1C	-24	-10	4	5	-6	0
COc1ccccc1CNC(=O)c1csc(Cc2ccc(Cl)cc2)n1	-22	100*	-1	62	/	0
O=C(CCl)N(C/C=C/c1ccccc1)c1ccc2c(c1)OCCO2	0	-79	0	-77*	0	0
O=C(NCc1cnc2ccccn12)C1CCC(=O)N(Cc2cccc(F)c2)C1 (stereo unspecified)	/	-9	/	-15	/	/
